These results are taken from the supplement of paper PMC5940239.

Values without a mark were called inactive.

The subject of this assay is Madurella mycetomatis MM55. Put plainly: percent growth relative to solvent control; higher = less inhibition, active = 20 or less. As to conditions: 100 µM; 7 days.
Regarding `COc1ccc2nccc(NC(=O)C3CCN(CCc4ccc(Cl)cc4)CC3)c2n1`, the percent growth was 48.8%.
With `CCOc1ccccc1NC(C)C(=O)Nc1cc(C(F)(F)F)ccc1N1CCOCC1` (stereo not drawn) the figure was 76.7%; with `O=C(Nc1ccccc1-c1nc2c(C(=O)O)cccc2o1)c1ccccc1`, 94%.
The figure for `Nc1ncnc2c1c(-c1cnc3ccccc3c1)nn2CC1CCNCC1` is 93.3%; for `CC1COC2(CCN(c3nc(=O)c4cc(C(F)(F)F)cc([N+](=O)[O-])c4s3)CC2)O1` (stereo not drawn) it is 79.4%; for `Nc1ncnc2c1ncn2C[C@@H](O)[C@@H](O)C(=O)O` it is 134%.
In the case of `Cc1cc(NC(=O)c2ccc(S(=O)(=O)N(Cc3ccccc3)C(C)C)cc2)no1`, the percent growth is 92.5%.
With `COc1ccc2nc(C)cc(OCC(=O)Nc3ccccc3OC)c2c1` the figure was 72.5%; with `CC(C(=O)N1CCCC1)N1CCN(S(=O)(=O)c2ccc(C(C)(C)C)cc2)CC1` (stereo not drawn), 89.9%.
Consider `CS(=O)(=O)c1ccccc1C(=O)N(Cc1ccccc1)c1ccccc1`, for which the percent growth is 91%.
With `CN1CCN(S(=O)(=O)c2ccc(-c3ccc4c(Nc5ccc6nn[nH]c6c5)ccnc4c3)cc2)CC1` the figure was 151%.
Turning to `CCc1cc(=O)n(C)c(SC(C)C(=O)Nc2ccc(F)cc2)n1` (stereo not drawn), the percent growth is 61.1%.
Take `CNc1snc(C)c1C(=O)NCCOc1ccc(OC)cc1`: the percent growth was 92.2%.
The figure for `Clc1ccc(-n2cc(COc3ccnc4ccccc34)nn2)cc1` is 63%; for `COc1cc(C2=NCCN2)ccc1-c1cn(-c2cccc(C3=NCCN3)c2)nn1` it is 61%; for `COc1ccc(Oc2ccc([C@@H](C)N(C)c3ncc4c(N)nc(N)nc4n3)cc2)cc1` it is 0.491% (active).
Regarding `Cc1cc(Cl)ccc1NC(=O)CCc1ccc(S(=O)(=O)NCC(C)C)cc1`, the percent growth is 91.1%.
On to `CC(C)(C)c1cc(C(=O)Nc2cccnc2)cc(C(=O)Nc2cccnc2)c1`, for which the percent growth was 153%.
The figure for `O=C(NC1CC1)c1ccc(CSCc2ccccc2Cl)o1` is 41.5%; for `CC1CCCCN1C(=O)NCCc1coc(-c2ccc(F)cc2)n1` (stereo not drawn) it is 70%; for `CS(=O)(=O)N1CCC(Cn2nc(Cc3cccc4ccccc34)c3c(N)ncnc32)CC1` it is 92.8%.
With `O=C(C(Cc1c[nH]c2ccccc12)NS(=O)(=O)c1ccc(Cl)cc1)N1CCCCC1` (stereo not drawn), the percent growth is 43.6%.
With `Cc1cc(OCC(=O)Nc2ccc(C(C)C)cc2)n(C)c(=O)c1C#N` the figure was 96%; with `Cc1noc(C)c1C(=O)N1CCCC(c2[nH]c3c(C)cccc3c2-c2ccncc2)C1` (stereo not drawn), 51.6%.
Take `O=C1Nc2ccc(Br)cc2C12NCCc1c2[nH]c2ccccc12` (stereo not drawn): the percent growth was 63.6%.
The figure for `Cc1ccccc1C(=O)N1N=C(Nc2ccccc2)SC1(C)C` is 93.7%.
Turning to `Cc1ccc2[nH]c3c(NCCN(C)C)ncnc3c2c1`, the percent growth was 94.1%.
The figure for `O=C(NCc1ccoc1)N1CCN(Cc2ccc3c(c2)OCO3)CC1` is 92.5%; for `COc1cc(Br)cc2cc(C(=O)Nc3cccc(C(F)(F)F)c3)c(=O)oc12` it is 125%; for `Cc1nn2c(O)c3c(nc2c1-c1ccc(F)cc1)CCCC3` it is 113%.
With `COc1cccc(NC(=O)c2c(NC(=O)c3cccnc3)sc3c2CCC3)c1` the figure was 50.9%.
As for `CC(=O)N(CCN(C(=O)c1ccc(F)cc1)c1ccccc1)c1ccccc1`, the percent growth was 48.9%.
With `COc1cccc(CC(=O)N2CCC(n3c(C)nc4ccc(F)cc43)CC2)c1`, the percent growth is 118%.
For the compound `O=C(Nc1ccc(F)c(-c2nc3cc(-c4ccccc4)cnc3[nH]2)c1)N1CCCC1`, the percent growth is 95.8%.
On to `CC(C)(C)OC(=O)N1CCC(Cn2nc(-c3cnc4ccccc4c3)c3c(N)ncnc32)CC1`, for which the percent growth is 99.2%.
With `CCCCS(=O)(=O)Nc1ccc2cnn(C)c2c1` the figure was 106%.
With `CCn1cnc2c(Nc3cc(F)cc(F)c3)nc(C#N)nc21` the figure was 95.2%; with `CC1CC1C(=O)NC1CCN(CC2(c3ccccc3)CCCCC2)CC1` (stereo not drawn), 92.9%.
